Results from the supplement of paper PMC12067093, “Discovery and optimisation of a covalent ligand for TRIM25 and its application to targeted protein ubiquitination” (Chemical Science, 2025).
The full data set covers some 21,000 targets. This sample favours those with the largest changes.
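Also: competitive profiling in live THP-1 cells: cysteine peptides tagged with an iodoacetamide desthiobiotin (IA-DTB) probe, intensity after compound treatment relative to DMSO-treated cells.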

Sequence of UniProt Q9UBK8 (Q9UBK8 whole entry): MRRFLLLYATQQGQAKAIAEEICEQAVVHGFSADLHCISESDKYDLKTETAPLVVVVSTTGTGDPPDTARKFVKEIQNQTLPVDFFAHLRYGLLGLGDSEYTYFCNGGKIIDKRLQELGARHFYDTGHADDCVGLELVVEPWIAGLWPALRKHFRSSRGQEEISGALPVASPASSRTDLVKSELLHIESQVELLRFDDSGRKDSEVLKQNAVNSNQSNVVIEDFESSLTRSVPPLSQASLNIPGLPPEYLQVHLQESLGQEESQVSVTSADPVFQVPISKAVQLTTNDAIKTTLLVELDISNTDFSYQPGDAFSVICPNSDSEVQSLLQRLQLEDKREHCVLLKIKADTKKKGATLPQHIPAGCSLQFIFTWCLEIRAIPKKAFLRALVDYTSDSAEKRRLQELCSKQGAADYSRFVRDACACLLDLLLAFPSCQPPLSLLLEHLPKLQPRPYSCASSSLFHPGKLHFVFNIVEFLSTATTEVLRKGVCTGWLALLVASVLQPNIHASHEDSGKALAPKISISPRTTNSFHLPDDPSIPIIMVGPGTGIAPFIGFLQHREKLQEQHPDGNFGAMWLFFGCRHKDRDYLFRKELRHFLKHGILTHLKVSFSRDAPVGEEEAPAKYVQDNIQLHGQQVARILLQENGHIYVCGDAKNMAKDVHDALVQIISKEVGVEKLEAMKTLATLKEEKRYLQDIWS
Sequence of UniProt Q9H3L0 (Q9H3L0 whole entry, looked up): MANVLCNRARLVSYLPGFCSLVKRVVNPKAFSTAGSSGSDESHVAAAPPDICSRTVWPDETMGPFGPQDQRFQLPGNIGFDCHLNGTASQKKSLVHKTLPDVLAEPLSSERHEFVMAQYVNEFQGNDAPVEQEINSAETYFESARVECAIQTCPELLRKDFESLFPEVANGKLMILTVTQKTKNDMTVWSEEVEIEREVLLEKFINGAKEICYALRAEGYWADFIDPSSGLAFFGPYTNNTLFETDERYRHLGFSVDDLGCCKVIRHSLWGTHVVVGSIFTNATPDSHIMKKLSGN
Sequence of UniProt Q9UBG0 (Q9UBG0 whole entry, looked up): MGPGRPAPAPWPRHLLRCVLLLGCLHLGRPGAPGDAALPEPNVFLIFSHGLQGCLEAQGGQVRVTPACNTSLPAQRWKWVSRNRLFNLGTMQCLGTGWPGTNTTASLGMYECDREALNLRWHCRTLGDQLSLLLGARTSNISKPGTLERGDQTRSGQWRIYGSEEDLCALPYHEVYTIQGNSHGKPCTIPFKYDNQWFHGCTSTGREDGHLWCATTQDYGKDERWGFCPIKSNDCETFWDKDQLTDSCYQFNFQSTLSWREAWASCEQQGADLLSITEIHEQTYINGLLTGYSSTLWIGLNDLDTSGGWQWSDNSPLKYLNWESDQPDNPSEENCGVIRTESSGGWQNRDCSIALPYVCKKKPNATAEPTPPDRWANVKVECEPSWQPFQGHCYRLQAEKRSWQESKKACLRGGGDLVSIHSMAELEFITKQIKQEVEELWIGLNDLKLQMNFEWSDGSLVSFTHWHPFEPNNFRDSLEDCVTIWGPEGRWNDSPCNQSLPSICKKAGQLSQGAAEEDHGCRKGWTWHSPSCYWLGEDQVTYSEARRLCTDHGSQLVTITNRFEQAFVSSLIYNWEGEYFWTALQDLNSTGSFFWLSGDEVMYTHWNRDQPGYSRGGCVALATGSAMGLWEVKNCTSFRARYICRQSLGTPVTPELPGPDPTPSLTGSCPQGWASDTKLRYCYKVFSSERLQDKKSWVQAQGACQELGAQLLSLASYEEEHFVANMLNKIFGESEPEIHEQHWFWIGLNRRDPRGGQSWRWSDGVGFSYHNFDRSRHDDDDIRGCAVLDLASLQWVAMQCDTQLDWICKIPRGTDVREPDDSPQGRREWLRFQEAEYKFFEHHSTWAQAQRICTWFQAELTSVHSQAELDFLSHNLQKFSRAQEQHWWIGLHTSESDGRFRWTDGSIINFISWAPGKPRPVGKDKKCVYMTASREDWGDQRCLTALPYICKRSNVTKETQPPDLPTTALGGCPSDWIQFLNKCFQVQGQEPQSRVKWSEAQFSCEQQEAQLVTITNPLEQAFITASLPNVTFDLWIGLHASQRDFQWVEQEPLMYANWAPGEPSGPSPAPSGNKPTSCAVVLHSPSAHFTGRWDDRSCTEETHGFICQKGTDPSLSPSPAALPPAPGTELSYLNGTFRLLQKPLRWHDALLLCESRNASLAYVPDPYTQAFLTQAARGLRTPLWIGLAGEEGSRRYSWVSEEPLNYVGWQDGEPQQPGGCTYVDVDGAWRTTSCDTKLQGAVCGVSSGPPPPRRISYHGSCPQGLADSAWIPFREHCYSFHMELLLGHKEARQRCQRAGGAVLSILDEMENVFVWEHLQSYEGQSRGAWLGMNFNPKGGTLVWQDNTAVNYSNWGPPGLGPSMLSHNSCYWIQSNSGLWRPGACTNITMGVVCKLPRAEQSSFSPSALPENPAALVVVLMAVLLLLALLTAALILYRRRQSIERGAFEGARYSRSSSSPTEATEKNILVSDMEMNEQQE
Sequence of UniProt Q8NCE2 (Q8NCE2 whole entry, looked up): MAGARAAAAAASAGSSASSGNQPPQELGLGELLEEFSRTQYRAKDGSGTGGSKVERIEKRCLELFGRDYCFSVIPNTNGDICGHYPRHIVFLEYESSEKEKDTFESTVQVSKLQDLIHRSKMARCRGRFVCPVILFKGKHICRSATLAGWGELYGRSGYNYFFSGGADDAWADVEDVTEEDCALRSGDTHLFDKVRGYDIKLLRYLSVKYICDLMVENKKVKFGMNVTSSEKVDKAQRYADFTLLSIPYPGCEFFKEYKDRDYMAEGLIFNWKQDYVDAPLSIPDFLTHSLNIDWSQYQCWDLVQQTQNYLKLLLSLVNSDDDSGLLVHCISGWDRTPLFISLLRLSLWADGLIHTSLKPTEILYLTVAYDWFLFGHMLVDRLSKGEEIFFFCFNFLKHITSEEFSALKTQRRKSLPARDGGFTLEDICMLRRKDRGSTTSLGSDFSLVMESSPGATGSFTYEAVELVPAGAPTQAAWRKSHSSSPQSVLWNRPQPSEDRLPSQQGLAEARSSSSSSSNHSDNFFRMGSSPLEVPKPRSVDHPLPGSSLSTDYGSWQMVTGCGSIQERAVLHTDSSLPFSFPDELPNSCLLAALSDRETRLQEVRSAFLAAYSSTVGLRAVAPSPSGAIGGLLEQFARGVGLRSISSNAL
Sequence of UniProt P20645 (P20645 whole entry, looked up): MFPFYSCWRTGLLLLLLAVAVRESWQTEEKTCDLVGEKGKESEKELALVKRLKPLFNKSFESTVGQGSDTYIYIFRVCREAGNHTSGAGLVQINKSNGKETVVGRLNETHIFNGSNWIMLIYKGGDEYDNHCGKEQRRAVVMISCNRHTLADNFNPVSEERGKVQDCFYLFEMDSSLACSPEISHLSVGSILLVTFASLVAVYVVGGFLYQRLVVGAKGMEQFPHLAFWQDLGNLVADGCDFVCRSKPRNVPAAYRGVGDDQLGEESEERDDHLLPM
Sequence of UniProt Q9NYP9 (Q9NYP9 whole entry, looked up): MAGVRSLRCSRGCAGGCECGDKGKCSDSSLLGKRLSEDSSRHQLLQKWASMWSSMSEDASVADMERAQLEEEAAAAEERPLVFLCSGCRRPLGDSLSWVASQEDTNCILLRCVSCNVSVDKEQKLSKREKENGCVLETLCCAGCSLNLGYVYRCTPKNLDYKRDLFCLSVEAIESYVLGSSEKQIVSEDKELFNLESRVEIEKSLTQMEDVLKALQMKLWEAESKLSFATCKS
Sequence of UniProt Q10469 (Q10469 whole entry, looked up): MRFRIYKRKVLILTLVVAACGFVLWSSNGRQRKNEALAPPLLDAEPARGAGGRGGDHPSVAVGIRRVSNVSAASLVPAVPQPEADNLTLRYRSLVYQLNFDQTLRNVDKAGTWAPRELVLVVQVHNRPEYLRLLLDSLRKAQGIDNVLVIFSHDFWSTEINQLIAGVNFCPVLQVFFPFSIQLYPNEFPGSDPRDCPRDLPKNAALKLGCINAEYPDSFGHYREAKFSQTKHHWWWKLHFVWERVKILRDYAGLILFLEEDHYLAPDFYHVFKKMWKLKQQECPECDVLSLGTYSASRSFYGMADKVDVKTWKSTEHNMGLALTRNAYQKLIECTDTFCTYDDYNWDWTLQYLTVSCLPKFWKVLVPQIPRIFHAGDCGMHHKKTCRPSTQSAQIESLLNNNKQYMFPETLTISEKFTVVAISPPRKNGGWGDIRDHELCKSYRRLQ
Sequence of UniProt Q92918 (Q92918 whole entry, looked up): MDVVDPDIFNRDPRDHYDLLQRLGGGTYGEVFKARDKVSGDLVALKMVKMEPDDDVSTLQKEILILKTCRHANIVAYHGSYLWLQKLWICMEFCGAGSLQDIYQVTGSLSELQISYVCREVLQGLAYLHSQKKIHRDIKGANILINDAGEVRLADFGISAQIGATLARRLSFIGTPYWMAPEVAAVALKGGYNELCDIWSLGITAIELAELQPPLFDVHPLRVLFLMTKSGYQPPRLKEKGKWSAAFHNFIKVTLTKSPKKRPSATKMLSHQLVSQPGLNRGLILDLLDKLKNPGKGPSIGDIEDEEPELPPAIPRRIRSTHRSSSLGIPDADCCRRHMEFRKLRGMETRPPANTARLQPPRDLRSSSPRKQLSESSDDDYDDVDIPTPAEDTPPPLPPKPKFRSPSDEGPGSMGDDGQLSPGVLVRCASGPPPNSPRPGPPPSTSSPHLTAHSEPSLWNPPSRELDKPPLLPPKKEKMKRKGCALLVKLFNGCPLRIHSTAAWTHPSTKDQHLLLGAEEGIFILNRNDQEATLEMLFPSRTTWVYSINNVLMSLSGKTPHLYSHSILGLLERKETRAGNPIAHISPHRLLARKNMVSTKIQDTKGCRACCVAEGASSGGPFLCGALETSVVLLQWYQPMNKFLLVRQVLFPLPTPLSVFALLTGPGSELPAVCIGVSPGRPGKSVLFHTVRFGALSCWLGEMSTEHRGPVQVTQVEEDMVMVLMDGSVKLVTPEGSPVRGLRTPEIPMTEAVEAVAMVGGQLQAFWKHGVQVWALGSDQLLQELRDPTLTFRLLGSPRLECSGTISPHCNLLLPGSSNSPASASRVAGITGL

The targets below were run with Cc1cc(ccc1-c1ccccc1)C(=O)N1CCCN(CC1)C(=O)CCl [compound 10] (assay: probe-labelled cysteine peptide fold change vs DMSO (competition) (log2 fold change); higher = less target engagement (more negative = stronger competition)). Settings: 50 µM; THP-1; incubation time: 4 h.
In the case of “MIS18A_Q9NYP9_85_AQLEEEAAAAEERPLVFLCSGCR (UniProt Q9NYP9)”, the “probe-labelled cysteine peptide fold change” value is reported as -0.0262.
For “MCMBP_Q9BTE3_249_VYEDWDCFK (UniProt Q9BTE3)”, the “probe-labelled cysteine peptide fold change” value was -0.0294.
For “MGAT2_Q10469_378_IFHAGDCGMHHK (UniProt Q10469)”, the “probe-labelled cysteine peptide fold change” value was -0.149.
“MTCH2_Q9Y6C9_49_QVCQLPGLFSYAQHIASIDGR (UniProt Q9Y6C9)” was tested, and the “probe-labelled cysteine peptide fold change” value was 0.0916.
In the case of “MTRR_Q9UBK8_64_AIAEEICEQAVVHGFSADLHCISESDKYDLK (UniProt Q9UBK8)”, the “probe-labelled cysteine peptide fold change” value is reported as -0.379.
In the case of “MTREX_P42285_430_KMVEEVFSNAIDCLSDEDK (UniProt P42285)”, the “probe-labelled cysteine peptide fold change” value is reported as -0.485.
With “MACF1_Q9UPN3_5309_DCDVQGLEHDMEEINAR (UniProt Q9UPN3)” the “probe-labelled cysteine peptide fold change” value was 0.126.
With “MRPS18A_Q9NVS2_186_DNVCYSR (UniProt Q9NVS2)” the “probe-labelled cysteine peptide fold change” value was -0.099.
“MMADHC_Q9H3L0_261+262_HLGFSVDDLGCCK (UniProt Q9H3L0)” was tested, and the “probe-labelled cysteine peptide fold change” value was -1.16.
For “MMP14_P50281_574_RLLYCQR (UniProt P50281)”, the “probe-labelled cysteine peptide fold change” value was -0.518.
“MAP2K2_P36507_384_SEVEEVDFAGWLCK (UniProt P36507)” was tested, and the “probe-labelled cysteine peptide fold change” value was 0.0969.
In the case of “MRC2_Q9UBG0_201_YDNQWFHGCTSTGR (UniProt Q9UBG0)”, the “probe-labelled cysteine peptide fold change” value is reported as -2.04.
“M6PR_P20645_145_AVVMISCNR (UniProt P20645)” was tested, and the “probe-labelled cysteine peptide fold change” value was -0.155.
In the case of “LIMS1_P48059_240+252_GLAYCETHYNQLFGDVCFHCNR (UniProt P48059)”, the “probe-labelled cysteine peptide fold change” value is reported as 0.118.
With “MYH9_P35579_789_ITDVIIGFQACCR (UniProt P35579)” the “probe-labelled cysteine peptide fold change” value was -0.0345.
With “MMS19_Q96T76_331_REVFQTASERVEAEGLAALHSLTACLSR (UniProt Q96T76)” the “probe-labelled cysteine peptide fold change” value was 0.0397.
For “MYH9_P35579_671_CIIPNHEKK (UniProt P35579)”, the “probe-labelled cysteine peptide fold change” value was -1.18.
In the case of “MUT_P22033_560_CTVGEITDALK (UniProt P22033)”, the “probe-labelled cysteine peptide fold change” value is reported as 0.0797.
With “MTMR14_Q8NCE2_131_FVCPVILFK (UniProt Q8NCE2)” the “probe-labelled cysteine peptide fold change” value was -0.0865.
For “MRPL53_Q96EL3_21_VQFCPFEK (UniProt Q96EL3)”, the “probe-labelled cysteine peptide fold change” value was -0.103.
In the case of “MAP4K1_Q92918_335_SSSLGIPDADCCR (UniProt Q92918)”, the “probe-labelled cysteine peptide fold change” value is reported as -1.09.
